Screens: PubChem BioAssay, several laboratories
A selection: hits, their analogues and other compounds. The true share with any hit is near 4.1%.
CaV13 FRET inh = Disruptors of the CACNA1D IQ motif to Ca2+-dependent inactivation inhibitor domain association, primary screening, Förster resonance energy transfer in intact living …; HEK cells, CFP/YFP FRET ICDI-IQ, plate reader, 10 min; percent FRET-ratio fall versus neutral wells; AID 743397; actives 0.098% (n = 340,000); inhibition, % at 12.3 µM;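 active = mean replicate inhibition of at least 30% and at least 1% of replicates passing that level; inconclusive = only one of the two criteria is met; inactive = neither criterion is met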;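 note: 0% = median of the neutral control wells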
PolyA inhibitor = yeast polyadenylation inhibition; S. cerevisiae SKY197-pL101 polyadenylation reporter, beta-gal luminescence; efflux-impaired pdr1/pdr3 knockout yeast; score 100 = 6 SD above DMSO; activity score, % at 12 µM; actives 0.02% (n = 300,000);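 active = lowest replicate activity score at least 50, where 100 means six control SD above control mean; inconclusive = lowest score under 50 but half or more replicates reach 50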;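 note: yeast exposed to compound for 9 h at 30 °C; higher score means more reporter readthrough which indicates perturbed polyadenylation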
PfM18AAP inh-1 = PfM18AAP enzyme inhibition | recombinant PfM18AAP, H-Glu-NHMec fluorogenic cleavage | inhibition, % at 7.35 µM | actives 1.2% (n = 290,000);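 active = inhibition above the campaign mean inhibition over all tested compounds plus 3 SD, cut at about 28% in these data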;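 note: 0% = plate median of test compound wells and 100% = 2 mM ZnCl2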
IDE cell activ = boosts human insulin-degrading enzyme activity in HEK cells; FAbeta-B cleavage, fluorescence polarization; 0% vehicle, 100% cell-free pure enzyme wells; activation, % at 5.96 µM; actives 0.073% (n = 340,000); AID 493087;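 active = activation above the mean of all tested compounds plus 3 SD, set per screening campaign, cut at about 17% in these data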
IDE inh = cellular human IDE inhibition | P14735 | HEK cells, FAbetaB cleavage, fluorescence polarization | inhibition, % at 5.59 µM | actives 0.41% (n = 320,000);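 active = percent inhibition above the average of all tested compounds plus 3 SD, set per screening campaign, cut at about 16% in these data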;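 note: IDE supplied by intact live HEK cells; FP after avidin binding of uncleaved biotin substrate so inhibition keeps polarization high; 0% = DMSO wells and 100% = 60 µM reference IDE inhibitor Ii1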
ALR inh = inhibitors of human sulfhydryl oxidase ALR; P55789; purified ALR, DTT oxidation, H2O2 HRP-luminol luminescence; inhibition, % (test concentration not listed); actives 3.8% (n = 290,000); AID 485317;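 active = mean replicate inhibition above about 79%, with every replicate also reaching it, limit read from the data; inconclusive = only one of the two criteria met; inactive = mean below limit and not every replicate reaching it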
Target sequence (P55789 whole entry, looked up): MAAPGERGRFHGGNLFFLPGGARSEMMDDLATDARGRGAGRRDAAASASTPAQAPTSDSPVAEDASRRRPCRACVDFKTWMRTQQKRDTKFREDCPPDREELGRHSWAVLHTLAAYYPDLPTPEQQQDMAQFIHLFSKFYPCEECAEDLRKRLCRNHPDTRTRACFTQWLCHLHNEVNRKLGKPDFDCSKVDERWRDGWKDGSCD
PfM18AAP inh-2 = PfM18AAP inhibition, confirmation. shares compounds with PfM18AAP inh-1. recombinant PfM18AAP, H-Glu-NHMec fluorogenic cleavage. inhibition, % at 7.35 µM. actives 28% (n = 2,400). AID 2170;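 active = mean inhibition over replicate wells above the hit cutoff set for the earlier primary screen, cut at about 29% in these data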;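 note: 0% = median of test compound wells and 100% = 2 mM ZnCl2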
CTSL1 counter = counter-screen for PFM18AAP inhibitors: confirmation of human cathepsin L inhibitors. inhibition, % at 5.96 µM. 2,400 tested, under 10 active. AID 2178. shares compounds with PfM18AAP inh-1. purified cathepsin L1, Z-Leu-Arg-MCA fluorescence;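 active = average inhibition across replicates above the hit cutoff set in the earlier primary screen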;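 note: 0% = median of test compound wells and 100% = Z-Phe-Ala-diazomethylketone 1 µM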
Target sequence (P07711 whole entry, looked up): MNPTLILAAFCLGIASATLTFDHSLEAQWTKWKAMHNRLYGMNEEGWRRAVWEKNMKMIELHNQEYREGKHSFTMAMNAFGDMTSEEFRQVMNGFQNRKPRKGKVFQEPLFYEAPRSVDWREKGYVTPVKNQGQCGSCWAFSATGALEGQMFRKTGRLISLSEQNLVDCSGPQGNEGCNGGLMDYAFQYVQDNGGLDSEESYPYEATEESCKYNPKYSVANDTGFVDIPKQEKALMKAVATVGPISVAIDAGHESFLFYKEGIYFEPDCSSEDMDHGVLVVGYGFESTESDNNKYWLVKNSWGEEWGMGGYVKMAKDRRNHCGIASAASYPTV
* marks the source's active call; other numbers are inactive results; ? = inconclusive; . = not tested or not shown.

SMILES	CaV13 FRET inh	PolyA inhibitor	PfM18AAP inh-1	IDE cell activ	IDE inh	ALR inh	PfM18AAP inh-2	CTSL1 counter
O=C(COc1ccc2ccccc2c1Br)Nn1cnnc1	-5.2	4.0	56.2*	11.8	-2.3	-35.0	37.1*	-2.3
S=C(Nc1ccc(Cl)cc1Cl)Nn1cnnc1	-12.7	26.0	79.0*	4.2	-6.5	-4.7	77.3*	-0.3
O=C(O)c1cccc(Nc2c3ccccc3nc3ccccc23)c1	-2.2	-18.6	5.4	3.3	-0.2	-3.5	.	.
COc1cccc(-n2cc(-c3ccc(F)cc3)[nH]c2=S)c1	-3.3	-5.7	40.7*	-6.5	5.9	51.5	25.7	-0.1
NNC(=S)Nc1cc(S(=O)(=O)N2CCOCC2)ccc1N1CCOCC1	-0.5	-6.8	39.7*	2.2	-1.3	11.2	14.4	-7.6
Cc1nc(NN)c2c3c(sc2n1)COC(C)(C)C3	-15.8	11.2	58.1*	-2.8	-0.7	-1.0	16.2	-7.5
Cn1c(N)c(C(=O)CSc2nc(C3CC3)n(-c3ccccc3)n2)c(=O)[nH]c1=O	-3.1	.	.	-3.0	-1.9	5.9	.	.
O=c1cc2oc3cc(O)c(O)cc3c(-c3ccccc3[N+](=O)[O-])c-2cc1O	-5.7	6.7	59.4*	4.1	-0.2	4.1	48.8*	-1.3
CC1(C)CC(=O)C=C(c2cccc(O)c2)C1	-4.2	.	.	3.7	-3.2	34.4	.	.
O=C(CCC(=O)N1CCN(c2ccccc2)CC1)Nc1nnc(C2CCCCC2)s1	-5.2	-3.7	-14.6	3.1	5.8	-4.8	.	.
CC1=NNC(=O)/C1=C\c1cn(-c2ccccc2)nc1-c1ccc(F)cc1	.	-33.3	38.9*	-4.4	.	.	64.1*	-0.1
S=C(Nc1cc(Cl)ccc1Cl)Nn1cnnc1	6.9	8.7	81.0*	.	6.1	.	76.8*	5.9
O=C1c2cc(N3CCCC3)c([N+](=O)[O-])cc2C(=O)N1c1ccccc1	-13.3	3.4	-10.3	1.0	-4.6	-8.0	.	.
CC(=O)c1c(C(C)=O)c(C)n(-c2ccc(N)c(C)c2)c1C	-4.5	-14.3	32.4*	0.1	3.2	.	-40.4	0.0
O=C(NNC(=O)C1CCN(S(=O)(=O)c2ccccc2)CC1)c1ccccc1O	-2.6	-13.4	39.5*	5.7	1.1	-0.2	-8.4	-6.8
COc1ccc(-n2c(C)c(C(C)=O)c(C(C)=O)c2C)cc1OC	.	0.5	-3.6	0.3	3.4	-29.6	.	.
Cc1cc(C)nc(Sc2nc(Cl)nc(N(c3ccccc3)c3ccccc3)n2)n1	.	-11.2	46.6*	-6.4	0.4	54.1	21.9	-2.3
CCOc1ccc2nc(NC(=O)CSc3ccc(Cl)cc3)sc2c1	-3.3	4.0	-11.0	-0.8	-3.7	-27.8	.	.
O=C1CSC(=S)N1/N=C/c1cccc(C(F)(F)F)c1	-3.3	-5.3	39.5*	-2.6	11.4	2.0	-6.3	-4.2
S=C(SCc1c(Cl)cccc1Cl)N1CCSCC1	-3.8	.	.	.	.	.	.	.
COc1ccc(Nc2nc(N/N=C/c3ccc(N(C)C)cc3)nc(C)c2[N+](=O)[O-])cc1	-9.0	-0.2	48.6*	2.5	4.8	-0.8	-52.7	-0.8
Clc1ccc(-c2nc3ncccn3c2Nc2ccc3c(c2)OCCO3)cc1	-4.4	-10.1	-10.7	3.0	-1.5	-9.8	.	.
CCC(=O)N/N=C/c1ccc(-c2ccc([N+](=O)[O-])cc2)o1	-115.0	-0.2	-5.6	6.2	2.2	-3.9	.	.
CC/C(=N\Nc1ccnc2cc(Cl)ccc12)c1ccc(O)cc1	-4.6	-1.1	33.6*	-7.0	7.5	95.9*	-27.1	1.7
O=C(CN(CC1CCCO1)C(=O)CNS(=O)(=O)c1ccccc1)NCCc1ccccc1 (stereo not drawn)	-4.0	0.6	-4.5	5.7	-3.2	1.8	.	.
SMILES	CaV13 FRET inh	PolyA inhibitor	PfM18AAP inh-1	IDE cell activ	IDE inh	ALR inh	PfM18AAP inh-2	CTSL1 counter
Cc1ccc(N2CSC3=C(C#N)C(c4cccs4)CC(=O)N3C2)cc1 (stereo not drawn)	-6.1	0.8	33.0*	-5.0	1.3	-13.7	-5.9	5.9
Nc1ccc(Nc2ccccc2N)cc1	-5.0	.	9.0	8.7	-0.9	-20.0	.	.
CC(C)(C)c1ccc(S(=O)(=O)O/N=C2/CCCCC2c2ccc([N+](=O)[O-])cc2[N+](=O)[O-])cc1 (stereo not drawn)	-3.8	21.1	38.3*	0.3	-8.0	-2.1	-27.7	2.4
Cc1cccnc1NC(=O)c1csnn1	-3.6	20.3	0.4	3.5	-4.1	-10.5	.	.
Oc1ccc(N2CCN(c3nnnn3-c3ccccc3)CC2)cc1	-5.0	5.1	32.1*	0.3	2.9	99.4*	-2.6	0.8
CC(C)C[C@@H]1CC2=C(C(=O)OC(C)(C)O2)[C@H](c2ccc(Cl)cc2)O1	-5.2	.	.	.	.	.	.	.
CCOc1ccc2nc(SCC(=O)Nc3ccc4[nH]c(=O)[nH]c4c3)[nH]c2c1	-5.0	9.9	.	3.1	-3.9	.	.	.
COCCCNC(=S)NNC(=O)c1ccc2c(c1)OCO2	-4.2	14.6	35.2*	2.2	-0.1	21.4	13.7	-1.1
C#CCOCCOCCOCCNc1nc(N2CCN(C(=O)[C@H](C(C)C)n3cc(CCO)nn3)CC2)nc(N2CCN(C(=O)[C@H](C)n3cc(CCCN=C(N)N)nn3)CC2)n1	-9.4	.	.	5.6	.	.	.	.
CC1CCCCN1C(=O)C(=O)c1cn(CC(=O)N2CCCCCC2)c2ccccc12 (stereo not drawn)	-2.0	23.3	-5.3	4.2	3.7	-9.3	.	.
O=C(/C=C/c1ccccc1)NC(=S)NNC(=O)c1ccco1	.	13.1	13.8	-6.1	3.6	25.0	.	.
O=C(c1ccc([N+](=O)[O-])cc1[N+](=O)[O-])N1CCN(C(=O)C2CCCO2)CC1 (stereo not drawn)	-5.6	.	.	2.6	-2.4	-49.5	.	.
COc1cccc(/C=N/N2C(=O)CSC2=S)c1O	-4.9	-8.8	32.0*	-4.5	4.9	97.8*	26.0	0.3
CCOC(=O)C(NC(=O)N(C)C)(Nc1sc(C)c(CC)c1C#N)C(F)(F)F (stereo not drawn)	-5.0	-9.9	48.9*	-6.0	14.9	28.4	0.7	-1.8
Cc1cc(NC(=O)CSc2nnc(-c3ccccc3)o2)no1	3.4	0.9	13.4	-0.4	-4.8	-1.3	.	.
CC(C)c1ccc(Oc2cccc3c2S(=O)(=O)N([C@H](C)c2ccccc2)C[C@@H](COCc2ccccc2)O3)cc1	-6.8	.	.	.	.	.	.	.
Cc1c(C(=O)O)cccc1-n1c(C)cc(/C=N/Nc2ccc([N+](=O)[O-])cn2)c1C	-2.2	-8.5	58.9*	2.5	-2.4	.	-17.4	5.5
CCS(=O)(=O)c1cc([N+](=O)[O-])c(Sc2ccccc2NC(C)=O)s1	3.1	-4.5	35.4*	-19.7	10.1	4.4	-31.7	1.6
COc1ccc(NC(=O)Nc2cccc3c2O[C@H](CN(C)S(=O)(=O)c2cn(C)cn2)[C@@H](C)CN([C@H](C)CO)C3=O)cc1	-4.4	.	.	2.6	-0.7	-7.1	.	.
